A selection: hits, their analogues and other compounds. The true share with any hit is near 3.2%.
LASV entry inh: Lassa virus entry inhibition. Lassa virus pseudotype entry inhibition, cell reporter. Potency, µM (top dose mostly 37.9 µM), for inactives: at the highest dose activity change, negative = inhibition, hits mostly inhibitors. 300,000 compounds, 1.2% hits. AID 540256; calls by dose curve; tested in HEK293 cells; also: nearly all actives have a fitted effect of over 50% in size
VACV mCherry inh: vaccinia inhibition (mCherry reporter) | Vaccinia virus mCherry reporter infection, fluorescence | Potency, µM (highest dose often 36.5 µM), without a hit: at the highest dose activity change, negative = inhibition, hits mostly inhibitors | 310,000 compounds, 0.63% hits | AID 720579; calls by dose curve; tested in A549 cells; also: nearly all actives have a fitted effect of over 35% in size
VACV Venus inh: vaccinia inhibition (Venus reporter); 330,000 compounds, 0.46% hits; Vaccinia virus Venus reporter expression, fluorescence; AID 720580; Potency, µM (doses to about 36.5 µM), for the others: at the highest dose activity change, negative = inhibition, actives largely listed as inhibitors; calls by dose curve; tested in A549 cells; also: nearly all actives have a fitted effect of over 30% in size
FMDV inh: blocks foot and mouth disease virus | FMDV antiviral cell-based qHTS | Potency, µM (series often up to 57.9 µM), inactives show at the highest dose activity change, negative = inhibition, most hits filed as inhibitors | 410,000 compounds, 1.2% hits | AID 1159524; calls by dose curve; tested in HEK293T cells; also: read-out not given here; nearly all actives have a fitted effect of over 45% in size
MARV entry inh: blocks Marburg virus binding to or entry into cells; Marburg virus pseudotyped entry inhibition, cell reporter; 300,000 compounds, 1.8% hits; Potency, µM (highest dose often 37.8 µM), for the others: at the top dose activity change, negative = inhibition, most hits filed as inhibitors; calls by dose curve; tested in HEK293 cells
Starred values were filed as active, the others as inactive; i = inactive; ? = inconclusive; · = no result given; [ ] = another dose, or the depositor's remark. % is scaled to controls: 0 for no effect and ±100 for the full control effect; potency is read from the fitted curve at half-maximal effect.

SMILES	LASV entry inh	VACV mCherry inh	VACV Venus inh	FMDV inh	MARV entry inh
O=Nc1ccc2oc(=O)ccc2c1	?	·	·	·	13µM*
COc1ccc(N2CCN(c3ncnc4scc(-c5ccc(C)cc5)c34)CC2)cc1	10µM*	-16%	-6%	?	?
Cc1cc(NC(=O)C(C)SCC(=O)N(Cc2ccccc2)c2ccccc2)no1 (stereo not given)	?	-17%	11%	-13%	3.5µM*
S=C(Nc1cccc(Cl)c1)N(CCCN1CCCC1)Cc1cccn1Cc1ccc(Cl)cc1	?	?	?	-24%	?
Cc1cccc2c(N)c3c(nc12)CCCC3 (tested in a mixture with another compound)	·	·	·	-18%	·
Clc1ccc(Cn2ncc3c(N4CCN(c5ccccc5)CC4)ncnc32)cc1	·	?	?	13µM*	·
COc1cccc(C(=O)/C=C/Nc2cccc(O)c2)c1	2.9µM*	·	·	13µM*	?
CCCN(CCC)C(=O)Cn1ccc(=N)c2c1CCCC2	·	·	·	·	-3%
COc1ccc(CCN2C(=O)CC(NNc3ccc([N+](=O)[O-])cc3)C2=O)cc1OC (stereo not given)	-3%	1%	4%	?	-1%[46.1 µM]
O=C(O)C(Cc1c[nH]c2ccccc12)N1C(=O)C2C3c4ccccc4C(c4ccccc43)[C@@H]2C1=O (stereo not given in full)	9%[46.1 µM]	-20%	-16%	-9%	24%[46.1 µM]
CCN1C/C(=C/c2ccc(OC)c(O)c2)C(=O)/C(=C/c2ccc(OC)c(O)c2)C1	·	?	?	-21%	·
CCCCN(CC)S(=O)(=O)c1ccc(C(=O)Nc2nnc(-c3cccs3)o2)cc1	?	-17%	?	-18%	8.9µM*
CCC(C)(C)n1nnnc1C(c1cc2cc(C)cc(C)c2[nH]c1=O)N1CCCC1 (stereo not given)	4%	·	·	18%	?
Cc1ccccc1NC(=S)N(Cc1ccccn1)Cc1ccccc1Cl	?	-14%	-7%	28%	?
CC(=O)c1c(C)[nH]c(C(=O)OCC(=O)Nc2ccccc2Cl)c1C	-26%	?	-27%	18µM*	?
COc1ccc(NC(=O)CSc2oc(-c3ccc(F)cc3)nc2S(=O)(=O)c2ccc(C)cc2)c(OC)c1	-8%[46.1 µM]	-19%	?	-3%	4%[46.1 µM]
CCC(CO)Nc1ncnc2c1cnn2-c1ccc(C)cc1 (stereo not given)	1%[46.1 µM]	-4%	-6%	?	·
O=C(c1cnn(-c2nccc(-c3ccccc3C(F)(F)F)n2)c1C1CC1)N1CCN(CCO)CC1	·	-8%	3%	-7%	·
CC1(C)Cc2nc3oc4c(N(CCO)Cc5ccccc5)ncnc4c3cc2CO1	?	·	·	32µM*	0%
O=C(CSc1nc2ccccc2[nH]1)Nc1ccccc1N1CCOCC1	-19%	i	-21%	?	8.9µM*
COc1ccc(-c2nn(CC(=O)NCCc3ccccc3)c(=S)n2C)cc1	13µM*	-22%	-13%	20%	?
C=C1NN(Cc2ccccc2)C(=O)N1c1ccc(OC)cc1	·	44%	-9%	·	·
CNC(=S)N(CCc1c(C)[nH]c2ccc(C)cc12)Cc1ccco1	-33%	i	-13%	-17%	-40%
Cc1ccc(C)c(Cn2cnc3c(cnn3C(C)(C)C)c2=O)c1	6.3µM*	·	-18%	0%	?
CC(C)N1C/C(=C/c2cccnc2)C(=O)/C(=C/c2cccnc2)C1	13µM*	i	-9%	8.9µM*	4.5µM*
SMILES	LASV entry inh	VACV mCherry inh	VACV Venus inh	FMDV inh	MARV entry inh
CN(C)c1ccc(CN(Cc2ccco2)C(=O)COc2ccc(F)cc2)cc1	5.6µM*	-16%	-13%	0%	?
O=C(O)CCCC(=O)OCCCCc1cccs1	8%	·	·	6%	2%
O=C(O)c1ccccc1-c1c2ccc(=O)cc-2oc2cc(O)ccc12	28µM*	·	·	·	35µM*
CCOC(=O)c1c(NC(=O)CN2CCN(C(=O)c3ccco3)CC2)sc(C)c1C	11µM*	?	?	-25%	?
CCC(C)Sc1cc(-c2nc3ccc(C)cn3c2NCc2ccccc2)ccc1OC (stereo not given)	·	10µM*	?	16µM*	·
COc1cc2[nH]c(=O)n(CCCC(=O)N3CC=C(c4ccccc4)CC3)c(=O)c2cc1OC	?	-17%	-5%	?	?
CC(C)C(NS(=O)(=O)c1cccc2nsnc12)C(=O)Nc1nc2ccc(Cl)cc2s1 (stereo not given)	·	-25%	?	?	2%
CCCSc1ccc([C@@H]2[C@@H]3C(=O)N(C)C(=O)[C@@H]3[C@]3(C(=O)OC)CCCN23)cc1OC	·	-25%	-21%	-14%	·
CN(Cc1ccccc1)C1=CC(=[N+]2CCCCC2)CC(C)(C)C1	·	i[7.34 µM]	-21%[7.34 µM]	?	·
O=C(NC(c1ccccc1)c1cc(Cl)c2cccnc2c1O)c1cccnc1 (stereo not given)	-14%	·	·	·	-23%
COC(=O)C1=C(C)N(Cc2ccccc2)C(=NCc2cccc(C(F)(F)F)c2)N[C@H]1c1cccc(F)c1	·	?	13µM*	40µM*	·
Cc1ncc2c(c1CNS(=O)(=O)N(C)C)CCN(C(=O)c1[nH]c3ccc(Cl)cc3c1C)C2	·	-14%	-12%	-21%	·
Cc1ccc(CC(=O)Nc2nc3c(s2)CCCC3)cc1	?	8.9µM*	-6%	25%	?
CC12CC[C@H]3[C@@H](CCC4(O)C[C@H](O)CCC34/C=N/NC(=O)c3ccccc3[N+](=O)[O-])C1(O)CCC2C1=CC(=O)OC1 (stereo not given in full)	?	?	10µM*	-23%	?
C=CCn1c2ccccc2c2nnc(SCCCn3c(=O)[nH]c4ccccc43)nc21	?	·	10µM*	?	?
C[C@]12CC[C@H](O)C[C@H]1CC[C@@H]1[C@@H]2C[C@@H](O)[C@]2(C)[C@@H](C3=CC(=O)OC3)CC[C@]12O	·	1.1µM*	1.1µM*	?	·
Cc1c(O)ccc2c(CN(C)Cc3ccccc3)cc(=O)oc12	?	i	-13%	-17%	12µM*
O=C1[C@@H]2[C@H](C(=O)N1CC(O)COCc1ccccc1)C1C=C[C@H]2C1 (stereo not given in full)	·	i	-11%	-9%	·
CC(C)c1cc(C(N)=O)c(NC(=O)c2cccc(COc3ccc(Cl)cc3)c2)s1	?	-5%	-13%	-19%	3.2µM*
CCCOC(=O)c1c(-c2ccccc2)c(-c2ccccc2)nn(C)c1=O	8%[46.1 µM]	-12%	-20%	-5%	21%[46.1 µM]
Cc1ccc(C)c(OCCC(=O)OCc2csc(CC(=O)Nc3ccccc3C)n2)c1	1%	-15%	-8%	-14%	12%
CC(C)(C)NC[C@H](O)COc1cccc2c1CCCC2=O	·	0%	-9%	-1%	·
N#C/C(=C/c1ccco1)C(N)=S	-16%[46.1 µM]	i	-17%	-4%	?
COc1ccc(-c2nc(CS(=O)(=O)CC(=O)NCc3ccc(F)cc3)c(C)o2)cc1	7%[46.1 µM]	i	-11%	4%	?
O=C(NCc1cccc(F)c1)c1cccc(OC2CCN(C(=O)C3CC3)CC2)c1	-29%	-8%	?	28µM*	?
CCc1ccc(NC(=O)C2(c3ccccc3)CC2(Cl)Cl)cc1 (stereo not given)	16µM*	·	·	?	0%
COc1ccc(NC(=O)/C(C#N)=C/c2ccc(Sc3nncn3C)c([N+](=O)[O-])c2)cc1	4%[46.1 µM]	-17%	-26%	32µM*	?
COc1ccc(NC(=O)/C=C/c2cc(Br)ccc2OC)cc1	-5%	·	-16%	-2%	12%
O=Cc1ccc(B(O)O)cc1	·	-4%	-12%	·	·

Source: PubChem BioAssay (National Center for Advancing Translational Sciences (NCATS))
